The values that follow come from PubChem BioAssay (NCI).

SMILES strings stand for the structures. This is part of a sample that, as a whole, favours compounds with a hit. Of some 83,000 tested, about 20% had one in any assay.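 96-well plates, one dose, 48 hours. Percent growth reported; active if below 10.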 Values without a mark were called inactive. Calls of active or inactive are those of the source.

Common to all, as to experiment: NCI-60 one-dose screen, 48 h (100 = growth as untreated, 0 = no growth, -100 = all killed)
Holding throughout (details): 10 µM unless noted

Assay [1] deals with NCI-H23 lung.
Assay [2] concerns NCI-H226 lung.
The subject of assay [3] is HOP-62 NSCLC.
The test system of assay [4] is NCI-H460 lung.
Assay [5] concerns HOP-92 NSCLC.
Assay [6] relates to NCI-H522 lung.
In assay [7] the test system is A549/ATCC NSCLC.
Assay [8] concerns 786-0 renal.
Assay [9] concerns COLO 205 colon.
Assay [10] has as its system DU-145 prostate.
The test system of assay [11] is K-562 leukemia.
The test system of assay [12] is MDA-MB-231 breast.
In assay [13] the test system is RXF 393 renal.
Assay [14] deals with SF-268 CNS.
In assay [15] the test system is SF-295 CNS.
Assay [16] has as its system SF-539 CNS.
Assay [17] deals with UACC-257 melanoma.
The subject of assay [18] is M14 melanoma.
In assay [19] the test system is MALME-3M melanoma.
Assay [20] relates to NCI-H322M lung.

`Nc1ccc(Br)cn1`: the growth in [1] is 104%; in assay [2] it was 99.9%; in assay [3], 101%; in assay [4], 106%; in assay [5] it was 89.4%; in assay [6], 95.4%. Besides, the growth in assay [7] is 103%; in [8] it was 106%; in assay [9], 113%; in assay [10], 112%; in assay [11] it was 117%; in assay [12] it was 99.3%. Besides, the growth was 108% in [13]; 110% in assay [14]; 114% in assay [15]; 99.1% in assay [16]; 106% in assay [17]; 98.6% in assay [18].

Take `CC(=O)O[C@@H]1CCN2C(=O)N(C)c3ccccc3[C@@H]2C1`: the growth in assay [1] is 98.7%; in assay [2], 109%; in assay [3] it was 104%; in assay [4], 104%; in assay [5], 111%; in assay [6], 96.4%. In addition, the growth in assay [7] is 95%; in assay [8], 101%; in assay [9], 114%; in assay [10], 121%; in assay [11], 93.5%; in assay [19], 94.7%. Further, the growth was 111% in assay [12]; 115% in [13]; 113% in assay [14]; 88.9% in [15]; 97.7% in assay [16]; 101% in assay [18].

For the compound `COc1cc2[nH]c(C(=O)c3cc(OC)c(OC)c(OC)c3)c(N)c2cc1C#CCO`, the growth in assay [1] was 35.7%; in assay [2] it was 27.9%; in assay [3] it was 28.3%; in assay [4], 7.9% (active); in [5], 21.6%; in [6] it was -6.03% (active). Besides, the growth in [7] was 33%; in [8], 40.8%; in assay [9] it was -35.8% (active); in [10], 12.2%; in assay [11] it was 7.65% (active); in assay [19], 31.7%. The growth in assay [12] was 39%; in assay [13] it was 1.88% (active); in assay [14], 32.5%; in assay [16], -35% (active); in [17], 71.2%; in assay [18], 7.42% (active).

`CC(C)(C)c1nc(-c2ccc(O)c(O)c2)cs1`: the growth is 68.8% in [1]; 93.7% in assay [2]; 66.7% in assay [3]; 33.1% in [4]; 61.3% in [5]; 21% in assay [6]. For the same compound, the growth in [7] is 55.7%; in assay [8], 77.5%; in [9] it was 92.6%; in [10], 66.3%; in assay [11], 50%; in assay [19], 86.8%. Also, the growth in assay [12] was 54.3%; in assay [13], 72%; in [14] it was 67.1%; in assay [15], 61.6%; in [16], 57.7%; in [17], 76.2%. Besides, in assay [18], the growth was 43.2%.

For `COc1cc(/C=C2\C(=O)N(CC(O)COc3cc(O)c4c(=O)cc(-c5ccccc5)oc4c3)c3ccccc32)cc(OC)c1O` (stereo not drawn), the growth is 88.8% in assay [1]; 99.7% in assay [2]; 87.9% in [3]; 85% in assay [4]; 82.4% in assay [5]; 64.1% in assay [6]. Further, the growth in assay [7] is 95.4%; in assay [8], 98%; in [9], 113%; in [10], 85.6%; in assay [11], 71.4%; in [19], 99.1%. Besides, the growth in assay [12] is 84.6%; in assay [13], 101%; in [14], 80%; in assay [15], 95.1%; in assay [16], 88.1%; in assay [17] it was 110%. In addition, the growth in assay [18] was 88.7%.

With `Oc1cccc2oc(=S)[nH]c12`, the growth in assay [1] was 104%; in assay [2] it was 106%; in assay [20], 128%; in assay [4], 116%; in assay [5], 102%; in [6] it was 101%. Moreover, the growth in assay [7] was 107%; in assay [8] it was 106%; in assay [9] it was 117%; in assay [10], 118%; in assay [11], 118%; in assay [12], 99.1%. The growth was 112% in [13]; 111% in [14]; 118% in assay [15]; 88.8% in assay [16]; 114% in assay [17]; 111% in assay [18].

`C=C(C)[C@@H]1CC[C@]2(C(=O)N3CCN(CC)CC3)CC[C@]3(C)[C@H](CC[C@@H]4[C@@](C)(CCC(=O)N5CCN(CC)CC5)[C@H](C(=C)C)CC[C@]43C)[C@@H]12`: the growth in [1] is 74.4%; in assay [2], 79.6%; in [3], 88.7%; in [4] it was 25.1%; in [5] it was 52.2%; in assay [6], 77.9%. The growth is 57.4% in [7]; 0.392% (active) in assay [8]; 61.1% in assay [9]; 70.8% in assay [10]; 30.4% in assay [11]; 43.2% in assay [19]. Moreover, the growth in [12] is 58.6%; in [13], 48.8%; in [14] it was 76.9%; in assay [15], 47.8%; in [16] it was 66%; in assay [17], 18.6%. Further, the growth in assay [18] is 35.8%.

Turning to `CN(C)CCCCC(C(=O)CBr)(c1ccccc1)c1ccccc1`, the growth in assay [1] is 30.6%; in [2] it was 86.1%; in assay [3] it was 51.8%; in assay [4] it was 49.5%; in [5], -12.2% (active); in assay [6], -90% (active). Also, the growth in assay [7] was 49.7%; in [8], 5.16% (active); in [9], -76% (active); in [10] it was 31%; in assay [11] it was -7.09% (active); in [19], -55.9% (active). Also, the growth in [12] was 38.1%; in assay [13], -51.5% (active); in assay [14], 48.7%; in [15], 43.7%; in [16], 20.2%; in assay [17], 6.07% (active). For the same compound, the growth in [18] is 18.8%.
